Inconclusive results are not listed. Where a call stands in place of a potency, no number is given. Values without a mark were called inactive. The source made the active and inactive calls. Calls follow the shape of the dose curve; as a rule, active = well fitted curve in the direction sought with a large enough effect; inconclusive = small, poorly fitted or top-dose-only effect, or another doubt; inactive = no such curve, though single readings can be large; an effect the other way counts as inactive or inconclusive. Where a SMILES comes first, the peptide text is derived from it.
Experiments:
[1] = ZIKV-mCherry secondary qHTS for Zika virus inhibitors (AID 1347158); settings: Vero cells, ZIKV-mCherry infection imaging, 48-72 h; series mostly up to 49.2 µM; also: top concentration of the series differs between compounds
From the text: Assay Submitters (PI): Avindra Nath, Ph.D., National Institute of Neurological Disorders and Stroke (NINDS), Bethesda, MD Radhakrishnan Padmanabhan, Ph.D., Georgetown University (GU), Washington D.C. Zika Virus causes congenital defects, including microcephaly and is associated with Guillain-Barre syndrome, eningoencephalitis and myelitis in infected adult. […] Using a target-based approach, we hope to establish a screening paradigm to uncover novel, cell-active NS2B-NS3 protease (Zika Virus) specific inhibitors from NCATS' collection of small molecules using qHTS. […] Four assay panel was created to identify potential Zika Virus inhibitors. […]
384 well ZIKV-mCherry Assay: We have developed a new orthogonal imaging assay in 384-well plate format, which uses recombinant virus ZIKV-mCherry in Vero cells. […] The TIFFs were quantitated using the canned Multi Target Analysis protocol (GE Investigator Workstation software v3.7.2). […] A recombinant Zika viral infection was monitored in the Cy5 channel (cells) using a 2 microm collar dilation from the nuclear bitmap. mCherry objects with an average nuclear RFU intensity above 450 (3 stdev above mean negative control wells) were considered "mcherry positive" and data was analyzed by percent infection rate.

[2] = system: Zika virus NS2B-NS3 protease (unlinked complex); assay: Primary screen GU Rhodamine qHTS for Zika virus inhibitors: Unlinked NS2B-NS3 protease assay (AID 1347159); settings: Recombinant ZIKV NS2B-NS3 protease, Rhodamine110 substrate fluorescence; series mostly up to 107 µM; also: nearly all actives have a fitted effect of over 60% in size
Summary of the method: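 Enzyme 25 nM in Tris-HCl pH 8.0 + 0.01% Tween 20; compounds up to 114 microM, 15 min RT dark; + Rhod110 substrate 1.5 microM; read t0 and 15 min; delta fluorescence → % inhibition → 4-parameter Hill fit.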

[3] = system: Zika virus NS2B-NS3 protease (linked construct); assay: Primary screen NINDS Rhodamine qHTS for Zika virus inhibitors (AID 1347160); settings: purified NS2B-NS3 protease, Rhodamine110 substrate fluorescence; series mostly up to 57.1 µM; also: nearly all actives have a fitted effect of over 55% in size
Summary of the method: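 Enzyme (25 nM, linked NS2B-NS3) was preincubated 15 min with compound in 10 mM Tris-HCl pH 8.0, 0.01% Tween 20. Rhodamine110 substrate (1.5 microM) was then added and fluorescence read at start and after 15 min.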

[4] = system: Zika virus NS2B-NS3 protease; assay: Primary screen GU AMC qHTS for Zika virus inhibitors (AID 1347154); settings: Zika NS2B-NS3 unlinked protease, AMC fluorogenic substrate; series mostly up to 54.1 µM; also: nearly all actives have a fitted effect of over 70% in size; also: potency is read from the fitted curve at half-maximal effect
Summary of the method: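 Unlinked Zika NS2B hydrophilic domain/NS3 protease domain noncovalent complex (25 nM final) in 10 mM Tris-HCl pH 8.0, 0.01% Tween 20, with AMC peptide substrate. Fluorescence (ex 340, em 450 nm) change over 15 min, room temperature; percent inhibition fitted to 4-parameter Hill equation.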

For `CCOC(=O)Cn1cccc1-c1nc(-c2ccc(OC)cc2)c(-c2ccc(OC)cc2)s1`, the outcome [1] was “inactive”, the Potency [2] was “inactive” and the outcome [3] was “inactive”.

In the case of `CC(=O)N[C@@H](CO)C(=O)N[C@@H](CC(=O)O)C(=O)N[C@@H](CCCCN)C(=O)N1CCC[C@H]1C(=O)O` (Ac-SDKP-OH), the Potency [4] is reported as “inactive”.

With `CC(=O)N(c1onc(C)c1C)S(=O)(=O)c1ccc(N)cc1` the Potency [4] was “inactive”.

For `COC(=O)c1cc(Cl)ccc1OC`, the Potency [4] was “inactive”.

In the case of `CNC[C@H](O)[C@@H](O)[C@H](O)[C@H](O)CO`, the Potency [4] is reported as “inactive”.

With `Cc1onc(-c2c(Cl)cccc2Cl)c1C(=O)Cl` the Potency [4] was “inactive”.

`NCC[C@H](O)C(=O)N[C@@H]1C[C@H](N)[C@@H](O[C@H]2O[C@H](CN)[C@@H](O)[C@H](O)[C@@H]2O)[C@H](O)[C@@H]1O[C@H]1O[C@H](CO)[C@@H](O)[C@H](N)[C@@H]1O` gave an activity change, negative = inhibition [4] of -0.909% [at 0.59 µM].

With `Cc1ccc(/C=N/n2c(-c3ccccc3)csc2=S)cc1` the Potency [4] was “inactive”.

In the case of `C/C(=N\O)[C@@H](C)NCC(C)(C)CN[C@H](C)/C(C)=N/O`, the Potency [4] is reported as “inactive”.

For `C[C@]12CCC(=O)C=C1CC[C@@H]1[C@@H]2[C@@H](O)C[C@@]2(C)[C@H]1CC[C@]2(O)C(=O)COC(=O)CCC(=O)O`, the Potency [4] was “inactive”.

For `Cc1ccc2ccc(Cl)cc2n1`, the Potency [4] was “inactive”.

In the case of `Nc1ccc(C(=O)N2CC3CC(CN(Cc4ccccc4)C3)C2)cc1`, the Potency [4] is reported as “inactive”.

With `CC(C)(Oc1ccc(Cl)cc1)C(=O)OCCCOC(=O)C(C)(C)Oc1ccc(Cl)cc1` the Potency [4] was “inactive”.

In the case of `O=C(CS(=O)Cc1ccco1)NC/C=C\COc1cc(CN2CCCCC2)ccn1` (centres undefined), the Potency [4] is reported as “inactive”.

With `O=S(=O)(O)c1ccc2nc(-c3ccccc3)[nH]c2c1` the Potency [4] was “inactive”.

In the case of `COc1cc(C=O)ccc1O`, the Potency [4] is reported as “inactive”.

In the case of `O=C(O)c1[nH]n(-c2ccc(S(=O)(=O)O)cc2)c(=O)c1N=Nc1ccc(S(=O)(=O)O)cc1`, the Potency [4] is reported as “inactive”.

For `CC1CCCCN1CCCOC(=O)c1ccc(OC2CCCCC2)cc1` (centres undefined), the Potency [4] was “inactive”.

With `COCCOCC(OC)OC` the Potency [4] was “inactive”.

With `O=C1CC(c2ccc(Cl)cc2)CC(=O)N1` the Potency [4] was “inactive”.

With `CC(NCCC(c1ccccc1)c1ccccc1)c1ccccc1` (centres undefined) the Potency [4] was “inactive”.

For `C[C@H]1C[C@H](O)c2ccsc2S1(=O)=O`, the Potency [4] was “inactive”.

In the case of `OCCCc1ccccc1`, the Potency [4] is reported as “inactive”.

With `CN1CCCN(C(c2ccccc2)c2ccc(Cl)cc2)CC1` (centres undefined) the Potency [4] was “inactive”.

In the case of `CCCCN(CCCC)C(C(N)=O)c1ccc(OC)cc1` (centres undefined), the Potency [4] is reported as “inactive”.

For `Cn1cnc2c(NCc3ccccc3)nc(NCCO)nc21`, the Potency [4] was “inactive”.

For `Cc1ccc(C(=O)C(=O)O)cc1C`, the Potency [4] was “inactive”.

With `O=C(c1cc(O)c(O)c(O)c1)c1ccc(O)c(O)c1O` the Potency [4] was 891 nM (active).

For `CCCCC(O)/C=C(C)/C=C/C=C/C(=O)N1CCCC1=O` (centres undefined), the Potency [4] was “inactive”.

In the case of `CCCCOCCOC(=O)c1cccnc1`, the Potency [4] is reported as “inactive”.

With `CO[C@@H]1[C@@H](O[C@@H]2O[C@H](C)[C@@H](O[C@H]3C[C@@](C)(O)[C@@H](O)[C@H](C)O3)[C@H](N(C)C)[C@H]2O)[C@@H](CC=O)C[C@@H](C)[C@@H](O[C@@H]2CC[C@H](N(C)C)[C@@H](C)O2)/C=C/C=C/C[C@@H](C)OC(=O)C[C@H]1OC(C)=O` the Potency [4] was “inactive”.

For `Cc1ncc(CO)c(CO)c1O`, the Potency [4] was “inactive”.

With `C[C@@H](O[C@H]1OCCN(Cc2n[nH]c(=O)[nH]2)[C@H]1c1ccc(F)cc1)c1cc(C(F)(F)F)cc(C(F)(F)F)c1` the Potency [4] was “inactive”.

In the case of `C/C(=N/NC(=O)c1ccncc1)C(=O)O`, the Potency [4] is reported as “inactive”.

With `O=C(CCCl)NCc1ccccc1` the Potency [4] was “inactive”.

In the case of `CCCC(CCC)(C(=O)OCC)C(=O)OCC`, the Potency [4] is reported as “inactive”.

With `Cc1c(N)cccc1C(F)(F)F` the Potency [4] was “inactive”.

For `CCCC(=O)Nc1ccc(O)c(C(C)=O)c1`, the Potency [4] was “inactive”.

For `CC(C)C(=O)Nc1cccc(C(F)(F)F)c1`, the Potency [4] was “inactive”.

In the case of `CN1CCC(Nc2ncc3ncnc(Nc4ccc(F)c(Cl)c4)c3n2)CC1`, the Potency [4] is reported as “inactive”.

For `COc1ccc2c(c1)CCCC2=O`, the Potency [4] was “inactive”.

For `CCOc1ccccc1OCC1CNCCO1` (centres undefined), the Potency [4] was “inactive”.

For `C#Cc1ccc(-c2ccccc2F)cc1`, the Potency [4] was “inactive”.

For `C=CCNc1nc(NCC=C)nc(N2CCN(C(c3ccc(F)cc3)c3ccc(F)cc3)CC2)n1`, the Potency [4] was “inactive”.

With `O=[N+]([O-])c1cncn1CCN1CCOCC1` the Potency [4] was “inactive”.

With `CCCc1ncc(C(=O)O)s1` the Potency [4] was “inactive”.

In the case of `COC(=O)/C=C\C(=O)OC`, the Potency [4] is reported as “inactive”.

For `CCOC(=O)N1CCC(n2c(=O)[nH]c3cc(Cl)ccc32)CC1`, the Potency [4] was “inactive”.

In the case of `Cn1c(=O)c2c(ncn2CC(=O)O)n(C)c1=O`, the Potency [4] is reported as “inactive”.

For `Cc1cccc(C)c1NC(=O)c1cc(S(N)(=O)=O)c(Cl)cc1O`, the Potency [4] was “inactive”.

In the case of `CC(C)C(C)(C)C(C)(C)C(C)(C)S`, the Potency [4] is reported as “inactive”.

In the case of `O=C(O)CCCC[P+](c1ccccc1)(c1ccccc1)c1ccccc1`, the Potency [4] is reported as “inactive”.

In the case of `Cc1ccc(C(C)OC(=O)C2(C)CCC(C(=O)O)C2(C)C)cc1` (centres undefined), the Potency [4] is reported as “inactive”.

In the case of `CCOC(=O)c1cc(=O)c2c(OCC(COc3cccc4oc(C(=O)OCC)cc(=O)c34)OC(=O)[C@@H](N)CCCCN)cccc2o1`, the Potency [4] is reported as “inactive”.

In the case of `CC(=O)/C=C/C=C1/C2CCC(C2)C1(C)C` (centres undefined), the Potency [4] is reported as “inactive”.

For `CCOC(=O)C(=O)CCc1ccccc1`, the Potency [4] was “inactive”.

In the case of `CCOC(=O)NNc1ccc(N(CC)CC(C)O)nn1` (centres undefined), the Potency [4] is reported as “inactive”.

With `CC(=O)OC/C=C(C)/C=C/C=C(C)/C=C/C1=C(C)CCCC1(C)C` the Potency [4] was “inactive”.

For `Cc1sccc1Br`, the Potency [4] was “inactive”.

With `Nc1cc(C(F)(F)F)ccc1S` the Potency [4] was “inactive”.

With `CCN(CC)CCN` the Potency [4] was “inactive”.

In the case of `CC(C)C(=O)OCc1cccc(OC(=O)[C@@H]2N3C(=O)[C@@H](NC(=O)Cc4ccccc4)[C@H]3SC2(C)C)c1`, the Potency [4] is reported as “inactive”.

With `Cc1oc(=O)oc1COC(=O)[C@@H]1N2C(=O)[C@@H](NC(=O)[C@H](N)c3ccccc3)[C@H]2SC1(C)C` the Potency [4] was “inactive”.

For `OC[C@]1(O)OC[C@@H](O)[C@H](O)[C@@H]1O`, the Potency [4] was “inactive”.

For `CCC(C(=O)OCCN1CCOC(c2ccccc2)C1C)c1ccccc1` (centres undefined), the Potency [4] was “inactive”.

In the case of `CCCOc1ccc2c(c1)CC[C@@H]1[C@@H]2CC[C@]2(C)C(OC)CC[C@@H]12` (some centres undefined), the Potency [4] is reported as “inactive”.

For `O=C1CC2(CCCC2)CC(=O)N1CCNCC1COc2ccccc2O1` (centres undefined), the Potency [4] was “inactive”.

— PubChem BioAssay (NCATS)
